# Screening results: PubChem, National Center for Advancing Translational Sciences (NCATS)
# Menin-MLL TR inh – menin-MLL binding inhibition, Texas Red mutant peptide. Potency, µM (titrated, usually from 61.6 µM), most hits filed as inhibitors. Menin + Texas Red MLL mutant peptide, fluorescence polarization. hit rate 0.23% among 270,000. AID 1768. O00255; active means well fitted inhibition curve with a large enough effect in the polarisation, with a control signal flat, not every such curve was filed as active; inconclusive means small, poorly fitted or top-dose-only effect, or effect the other way, or a change in a side signal; inactive means no such curve, though single readings can be large or run the other way; the % refers to the polarisation
# Target sequence (O00255 whole entry, looked up): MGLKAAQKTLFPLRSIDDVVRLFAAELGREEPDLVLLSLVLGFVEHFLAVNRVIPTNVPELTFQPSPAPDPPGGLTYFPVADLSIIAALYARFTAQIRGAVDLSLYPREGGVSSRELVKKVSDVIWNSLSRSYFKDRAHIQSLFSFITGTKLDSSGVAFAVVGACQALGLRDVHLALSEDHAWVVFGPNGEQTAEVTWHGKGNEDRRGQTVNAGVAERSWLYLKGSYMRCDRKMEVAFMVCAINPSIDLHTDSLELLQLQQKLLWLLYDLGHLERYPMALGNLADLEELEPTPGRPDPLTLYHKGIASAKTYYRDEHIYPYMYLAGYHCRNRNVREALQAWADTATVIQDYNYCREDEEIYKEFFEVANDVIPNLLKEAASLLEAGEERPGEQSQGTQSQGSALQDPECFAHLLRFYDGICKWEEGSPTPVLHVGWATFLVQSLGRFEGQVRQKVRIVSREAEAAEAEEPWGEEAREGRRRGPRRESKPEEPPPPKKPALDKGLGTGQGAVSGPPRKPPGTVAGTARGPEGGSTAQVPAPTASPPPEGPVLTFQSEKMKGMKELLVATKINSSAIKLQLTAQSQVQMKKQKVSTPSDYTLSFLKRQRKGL
# Epigenetic reg – epigenetic control regulation, reporter derepression; Potency, µM (top dose mostly 53.9 µM), most hits filed as activators; murine LDR cells, GFP reporter derepression, 30 h; hit rate 0.2% among 280,000; active means well fitted activation curve with a large enough effect; inconclusive means small, poorly fitted or top-dose-only effect; further: nearly all actives have a fitted effect of over 60% in size
#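 Readout is the number of GFP-expressing murine LDR cells, counted by cytometry following washing. Cells were treated with compound for 30 h at 37 C; the stably integrated CMV-GFP locus is normally silent.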
# MLL CXXC-DNA inh – MLL CXXC-DNA interaction inhibition. Q03164. Potency, µM (doses to about 115 µM), usual class: inhibitors. MLL-CXXC / FITC-HOXA9 DNA fluorescence polarization. hit rate 0.037% among 290,000; active means well fitted inhibition curve with a large enough effect in the polarisation, with a control signal flat, not every such curve was filed as active; inconclusive means small, poorly fitted or top-dose-only effect, or effect the other way, or a change in a side signal; inactive means no such curve, though single readings can be large or run the other way; the % refers to the polarisation
#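 Fluorescence polarization: 7 uM MLL-CXXC (stock) preincubated 5 min with compounds, then 50 nM fluorescein-HOX-A9 DNA (stock) added; 30 min ambient. Buffer 50 mM Tris-HCl pH 7.5, 50 mM NaCl, 1 mM DTT, 0.05% BSA.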
# ClpP mod – qHTS Assay for Activators of ClpP; hit rate 1.9% among 340,000; Potency, µM (doses to about 57.5 µM); purified B. subtilis ClpP, FRET peptide cleavage, 20 min; active means well fitted falling curve with a large enough effect; inconclusive means small, poorly fitted or top-dose-only effect; inactive means no such curve, though single readings can be large or run the other way; further: the source files actives as falling curves though it sought activators and does not explain the sign; nearly all actives have a fitted effect of over 65% in size
#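 FRET quenching reversal measured ClpP activation: 10 microg/mL B. subtilis ClpP at pH 8 with the FRET-FV decapeptide, read at 430 nm after 320 nm excitation. The 20-min minus 0-min signal was scaled between DMSO/no-enzyme wells and ADEP (5.8 microM final).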
# PINK1 modulator – modulators of PINK1 expression. PINK1 immunofluorescence, high-content cytometry, 24 h. Potency, µM (highest dose often 76.6 µM), most hits filed as activators. hit rate 0.2% among 410,000. AID 624263; active means well fitted activation curve with a large enough effect; inconclusive means small, poorly fitted or top-dose-only effect; cell line not stated here; further: nearly all actives have a fitted effect of over 65% in size
#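 Readout is PINK1 immunofluorescence, quantified alongside mitochondrial, cell and nuclear markers by laser-scanning microplate cytometry. Cells from a stable line were exposed to compound titrations (5 concentrations) for 24 hours, with CCCP controls.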
# Menin MLL FP FL – menin-MLL binding inhibition, fluorescein peptide. Fluorescence polarization, fluorescein-MLL peptide displacement from menin. FP activity change, % at 61.4 µM. 290,000 tested, under 10 active. AID 1766; active means well fitted curve in the direction sought with a large enough effect in the polarisation, not every such curve was filed as active; inconclusive means small, poorly fitted or top-dose-only effect, or effect the other way, or a change in a side signal; inactive means no such curve, though single readings can be large or run the other way; the % refers to the polarisation
# A number is an active result; - = inactive; ? = inconclusive; . = no result given; [ ] = another dose, or the depositor's remark. Compounds with a hit are over-represented: about 1.9% of the library has one in this group of screens.
SMILES,Menin-MLL TR inh,Epigenetic reg,MLL CXXC-DNA inh,ClpP mod,PINK1 modulator,Menin MLL FP FL
CC(OC(=O)c1ccccc1NCCO)C(=O)NCC(=O)Nc1ccc(F)c(F)c1F (configuration not stated),-,.,-,16µM,-,-
COc1ccc(CNC(=O)CCSc2nc(-c3ccc4c(c3)OCO4)cc(C(F)(F)F)n2)cc1,-,-,-,7.94µM,-,-
Cc1ccc(C(=O)Nc2cccc(-c3nc(CNC(=O)C4(C)CC4)c(C)o3)c2)s1,.,.,.,.,-,.
COc1ccc(C)cc1N(C)C(=O)CCc1nc(-c2ccccc2F)no1,.,-,.,-,-,.
CCOC(=O)C1C(=O)C=C(c2ccc(C)cc2)CC1c1ccccc1 (configuration not stated),?,-[10.1 µM],-,-,-,-
COc1ccc(/C=N/c2c(-c3ccco3)nc3ccccn23)cc1OC,?,-,-,28.2µM,-,-
Cc1ccc(C2NC(=O)NC3=C2CCc2ccccc23)cc1 (configuration not stated),-,-,-,?,-,?
Cc1cc(C)n(-c2nc3ccccc3c(=O)n2OCC(=O)N(C)C)n1,-,-,-,7.94µM,-,-
COC(=O)CSc1nc(N)c(C#N)c(-c2ccco2)c1C#N,-,?,-,-,-,-
Cc1cc(C)c2c(N)c(C(=O)Nc3nccs3)sc2n1,-,-,-,35.5µM,-,-
CC(O)[C@@H](O)[C@H]1CNc2nc(N)[nH]c(=O)c2N1 (some centres not stated),-,-,?,.,.,-
Fc1cccc(Oc2nc3ccccc3n3cccc23)c1,-,-,-,22.4µM,-,-
CCC1CN(Cc2cn[nH]c2-c2ccc(F)cc2)Cc2cc(OC)ccc2O1 (configuration not stated),.,.,.,.,-,.
O=CN1CCN(C(=O)Cc2ccc([N+](=O)[O-])cc2)CC1,-,-,-,25.1µM,-,-
Cc1cnc(C)c(-c2cc(F)cc3c2OC(CNC(=O)CN2CCCC2)C3)n1 (configuration not stated),.,.,.,.,-,.
O=C1CC(C(=O)N2CCOc3ccc(CN4CCC(Oc5cccnc5)CC4)cc3C2)c2ccccc21 (configuration not stated),.,.,.,.,-,.
Cc1cc(C)cc(OCCSc2nc3ccc(NC(=O)c4ccc5c(c4)OCO5)cc3s2)c1,.,-,.,-,-,.
CCSc1nnc(NC(=O)NC(CC)(C(F)(F)F)C(F)(F)F)s1,-,-,-,-,22µM,-
O=C(Cn1cc(SCc2ccc(F)cc2)c2ccccc21)N1CCOCC1,-,-,-,2.82µM,-,-
O=C(NC(=S)Nc1ccccc1)C1CCCCC1,.,.,-,-,-,.
Cc1ccc(NC(=O)CCN2C(=O)c3ccccc3C2=O)cc1,-,.,-,-,-,-
O=C(NCCc1nnc2n1CCN(Cc1ccc(F)cc1)CC2)c1ccco1,.,.,.,.,-,.
CC(=O)N1N=C(c2ccc(Br)cc2)OC1(C)CC(=O)Nc1ccccc1 (configuration not stated),-,-,-,25.1µM,-,-
Cc1cc2nnc(SCC(=O)Nc3cc(S(=O)(=O)N4CCOCC4)ccc3Cl)n2c2ccccc12,-,-,-,32µM,-,-
Cc1cccc(Oc2ncnc3onc(C)c23)c1C,-,-,-,-,-,-
SMILES,Menin-MLL TR inh,Epigenetic reg,MLL CXXC-DNA inh,ClpP mod,PINK1 modulator,Menin MLL FP FL
COc1cccc(CC(=O)NCC2Cc3cc(Cl)cc(-c4ncccn4)c3O2)c1 (configuration not stated),.,.,.,.,-,.
OCCNc1ncnc2c1c(-c1ccccc1)c(-c1ccccc1)n2Cc1ccco1,?,-,-,28µM,-,-
COC(=O)C1CCCCN1Cc1ccc2c(c1)CN(Cc1cn[nH]c1-c1ccc(F)cc1)CCO2 (configuration not stated),.,.,.,.,-,.
O=C(O)CCc1ccc(-c2ccc(F)cc2)n1CC1CCCO1 (configuration not stated),-,-,-,22µM,-,-
O=c1c(-c2ccc(Cl)cc2)coc2c(CN3CCOCC3)c(O)ccc12,-,-,-,28µM,-,-
CC(=O)c1ccc(OCC(O)CN2CCN(S(=O)(=O)c3c(C)cc(C)cc3C)CC2)cc1 (configuration not stated),?,.,-,20µM,-,-
O=C(NC(c1cccnc1)C(F)(F)F)c1cnn(-c2nccc(-c3cccs3)n2)c1C1CC1 (configuration not stated),.,.,.,.,-,.
C=CCNC(=S)Nc1ccc2nsnc2c1,-,-,-,28.2µM,-,-
Cc1ncc2c(c1CNC(=O)c1ccc3c(c1)OCO3)CCN(C(=O)c1cnsn1)C2,.,.,.,.,-,.
CCO[C@H]1[C@H](NC(=O)c2cccnc2)c2ccccc2C12CCN(C(=O)c1ccoc1)CC2,.,.,.,.,-,.
COc1cc(C(=O)Nc2nnc(S(=O)(=O)N(C)c3ccccc3)s2)cc(OC)c1OC,.,10µM,.,-,-,.
O=S(=O)(c1ccc2c(c1)OCCO2)N1CCC(c2nc3ccccc3s2)CC1,-,-,-,-,11µM,-
O=C(Nc1ccccc1)c1sccc1Oc1ccc([N+](=O)[O-])cc1F,-,-,-,.,-,-
COc1ccc2nc(-c3ccccc3)cc(C(=O)OCC(=O)NC3CC3)c2c1,.,.,.,10µM,?,.
COc1cc(NC(=O)C2CCN(S(=O)(=O)c3ccc4c(c3)oc(=O)n4C)CC2)cc(OC)c1,.,-,.,-,-,.
NCCCCCC(=O)N/N=C/c1coc2ccccc2c1=O,.,-,-,17.8µM,-,-
COc1ccc2c(c1)O[C@@H](c1cccc(C(F)(F)F)c1)[C@H](OC(=O)NCCOc1ccccc1)C2=O,-,-,.,.,.,-
O=C(NNC(=S)Nc1cccc(C(F)(F)F)c1)c1cccc(Cl)c1,?,-,-,-,16µM,-
COc1cccc(-c2ccnc(-n3ncc(C(=O)NCc4cccnc4)c3C3CC3)n2)c1,.,.,.,.,-,.
COc1cc(=O)n2c(c1C(=O)N(C)Cc1nccs1)CCN(Cc1c(F)ccc(F)c1F)CC2,.,.,.,.,-,.
C=C1CC(C(=O)N/N=C/c2ccc(O)cc2)C1,-,-,-,11.2µM,-,-
O=S(=O)(c1ccc(Br)cc1)c1nnn2c1nc(NCCc1ccccc1)c1sccc12,.,-,.,?,-,.
COc1ccc(CN2CCOc3c(O)cc(-c4cc(C)c5ccc(F)cc5n4)cc3C2)c(O)c1,.,.,.,.,-,.
CC(C)CN(C(=O)CCC(=O)OCC(=O)c1ccc(F)c(F)c1)c1c(N)n(CC(C)C)c(=O)[nH]c1=O,.,.,-,-,-,.
O=C(NCCc1ccccc1)C1CCN(Cc2cccc3ccccc23)CC1,-,.,-,16µM,-,-
SMILES,Menin-MLL TR inh,Epigenetic reg,MLL CXXC-DNA inh,ClpP mod,PINK1 modulator,Menin MLL FP FL
Cc1ccccc1OCCC(=O)OCC(=O)Nc1ccc2[nH]c(=O)[nH]c2c1,.,.,.,31.6µM,-,.
COc1ccc(-c2[nH]c(-c3ccc(Cl)cc3)nc2SCC(=O)NCC2CCCO2)cc1 (configuration not stated),.,-,.,25µM,-,.
Cc1nc(C)n(CC(=O)N2CCOc3ccc(CN4CCN(C)C[C@@H]4c4ccccc4)cc3C2)n1,.,.,.,.,-,.
CNc1ccccc1C(=O)OC(C)C(=O)Nc1ccc(S(=O)(=O)N2CCCC2)cc1 (configuration not stated),.,.,?,28.2µM,-,.
CCN(CC)CCNC(=O)c1ccc2c(c1)NC(=O)C(CS(=O)(=O)Cc1ccc(F)cc1Cl)N2 (configuration not stated),.,-,.,28.2µM,-,.
CC(=O)Nc1ccc(NC(=O)C(C)OC(=O)c2ccc(S(=O)(=O)N3CCCCC3)cc2)cc1 (configuration not stated),.,.,.,.,-,.
